This is a sample that favours compounds with a hit; in the whole collection about 4% have one here.
Peg3 promoter = reduces Peg3 promoter-driven luciferase expression in HeLa; HeLa PEG-Prom luciferase reporter, luminescence, overnight; inhibition, % at 20 µM; 360,000 tested, 1.7% active;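 active = inhibition of at least 50% at 20 µM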
KKLEB tox = reduces viability of KKLEB cystic fibrosis airway cells; KKLEB CF airway cells viability, ATPlite luminescence, overnight; hits give low values; cells stimulated with P. aeruginosa culture filtrate; activity change (cytotoxicity), % at 5 µM; 360,000 tested, 0.36% active;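 active = corrected activity change at or below -50% at 5 µM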
TROY NFkB inh = TROY signaling inhibition; Q293 LMP1-TROYcd NF-kB luciferase reporter, 4 h; inhibition, % at 10 µM; 360,000 tested, 0.98% active;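 active = compounds whose plate-normalised and pattern-corrected inhibition of the luciferase reporter signal at the single screening dose is 50% or more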
CF NFkB inh = inhibitors of cystic fibrosis induced NF-kB; 360,000 tested, 0.86% active; KKLEB NF-kB-GFP reporter, PAF-induced, GFP fluorescence overnight; inhibition, % at 5 µM; AID 588850;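 active = at least 50% inhibition at 5 µM, scaled per plate between neutral and stimulator controls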;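 also: PAF is a Pseudomonas aeruginosa culture filtrate used as stimulus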
TWEAK-Fn14 inh = TWEAK-Fn14 signaling inhibition. TWEAK-stimulated Fn14 reporter cells, luciferase luminescence, 8 h. inhibition, % at 10 µM. 360,000 tested, 2% active. AID 1159606; in the data active = inhibition above about 50%
HIF-2a block = inhibitors of HIF-2a; inhibition, % at 18.8 µM; 360,000 tested, 0.72% active; AID 624352; 786-0 RCC cells HIF-2a reporter, luciferase luminescence, overnight;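 active = inhibition of the luminescence signal of 40% or more relative to plate controls, in a single-dose primary screen at 18.75 µM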
Of the large screens only hits and unclear results are named; the others gave an inactive call.

Cc1cccc(-n2nnnc2SCn2nnc3ccccc3c2=O)c1	none
COc1ccc(Cc2nnc(N/N=C/c3ccc(O)cc3)[nH]c2=O)cc1OC	Peg3 promoter 59
O=C(N=Nc1c(O)[nH]c2ccccc12)c1cccc(S(=O)(=O)N2CCCCC2)c1	none
Cc1ccc(-c2nc3ncccn3c2Nc2ccccc2C)o1	none
O=C(COC(=O)Cn1cnc2ccccc2c1=O)NCc1ccccc1	none
Cc1cc2ccccc2n2c(SCC(=O)Nc3ccc(S(=O)(=O)N4CCCCC4)cc3)nnc12	none
O=S(=O)(c1cccs1)N1CCN(CC(O)COc2cc(Cl)ccc2Cl)CC1 (centres undefined)	TROY NFkB inh 52
CCN(C(=O)COc1ccc(C)nc1[N+](=O)[O-])C1CCS(=O)(=O)C1 (centres undefined)	none
CCOC(=O)C1(C(=O)OCC)NC(=O)CC1C (centres undefined)	none
C=CCn1cc(CN2CCC(C(=O)Nc3cccc(-c4cccc(Cl)c4)c3)CC2)c(C)n1	none
COc1ccc(S(=O)(=O)N2Cc3ccccc3CC2C(=O)N2CCOCC2)cc1 (centres undefined)	none
COc1cccc(-c2ccc(NC(=O)C3CCCN(Cc4cnc(N(C)C)s4)C3)cc2)c1 (centres undefined)	none
COc1ccc(C(=O)/C=C/Nc2cccc(O)c2)cc1	TWEAK-Fn14 inh 52
CC(=O)Nc1ccc(Nc2cc(-c3ccccc3)nc3ncnn23)cc1	none
O=C(c1cc(-c2ccc(Br)cc2)on1)N1CCOCC1	TWEAK-Fn14 inh 55
Cc1cccc(N2CCCn3c2nc2c3c(=O)n(CCN3CCOCC3)c(=O)n2C)c1	TWEAK-Fn14 inh 108
O=C1CSCN1c1cc(Cl)ccc1Cl	none
N#Cc1ccsc1NC(=O)CSc1ncn[nH]1	none
Oc1ccc(-c2csc(-c3cccnc3)n2)c(O)c1	TWEAK-Fn14 inh 53.8
CN(Cc1ccccc1)C(=O)N[C@@H](Cc1ccccc1)C(=O)O	TWEAK-Fn14 inh 81.1 (no result: TROY NFkB inh)
Cc1cccc(N2CCN(C(=O)CSCc3c(C)noc3C)CC2)c1C	none
CCN(CC)c1ccc(/C=N/NC(=O)c2cccc(S(=O)(=O)N3CCOCC3)c2)cc1	none
Cn1ncc([N+](=O)[O-])c1C(=O)Nc1ccc2c(c1)OCCO2	TROY NFkB inh 59, TWEAK-Fn14 inh 82
S=C1NC[C@H](Cc2ccccc2)N1CC1CCN(CCCCc2ccccc2)CC1	none
OC[C@H]1O[C@@H](n2cnc3c(NCc4ccco4)ncnc32)[C@H](O)[C@@H]1O	none
O=C(Nc1ccc(NC(=O)c2cc3ccccc3o2)cc1)c1ccc2c(c1)OCCO2	Peg3 promoter 78
O=C(CSc1nnnn1-c1ccc(O)cc1)c1cc2ccccc2o1	none
COc1ccc(NC(=O)c2cncc(Br)c2)cc1S(=O)(=O)N1CCCCC1	none
O=C1C(C=NCc2ccncc2)=C(O)c2ccccc21	none
Cc1cccc(N2CC(O)(c3cccs3)[N+]3=C2CCCCC3)c1 (centres undefined)	none
CCc1cc(-c2[nH]ncc2-c2ccc3c(c2)OCO3)c(O)cc1O	Peg3 promoter 69, TROY NFkB inh 68, CF NFkB inh 85, TWEAK-Fn14 inh 92
Cc1ccccc1Cn1nnc(-c2ccc3c(c2)OCO3)n1	TWEAK-Fn14 inh 80
Cn1c(N)c(C(=O)CSc2nn(-c3ccccc3)c(=S)s2)c(=O)n(C)c1=O	TROY NFkB inh 58, TWEAK-Fn14 inh 54
O=C(COc1ccc([N+](=O)[O-])cc1)Nc1ccc(C(=O)NCc2cccnc2)cc1	Peg3 promoter 74.5
O=C(NC(=S)Nc1ccccc1N1CCOCC1)c1ccc(-c2cccc(Cl)c2)o1	none
N#CC1=C(N)Oc2n[nH]c(-c3cccs3)c2C1C1C=CCCC1 (centres undefined)	none
COCCNc1nc(NCc2ccccc2F)c2sccc2n1	none
Cc1cccc(NC(=O)C(C)SCc2nc3sc(C)c(C)c3c(=O)[nH]2)n1 (centres undefined)	none
Cc1ccc(NC(=O)c2c([N+](=O)[O-])cnn2C)cc1C	none
Cc1ccccc1Oc1nc2c(C)cccn2c(=O)c1/C=C(\C#N)C(=O)Nc1c(C)n(C)n(-c2ccccc2)c1=O	TWEAK-Fn14 inh 52
O=C(Nc1cccc(F)c1)c1ccc(-c2cccnc2)c2ccoc12	TWEAK-Fn14 inh 77
C=CCn1c(C)cc(C(=O)COC(=O)COc2ccccc2C#N)c1C	none
Cc1ccc(S(=O)(=O)NC(Cc2ccccc2)C(=O)NN)cc1 (centres undefined)	none
C[C@@H](CO)NC(=O)c1ccc2c3n(nc2c1)-c1ccccc1CO3	TWEAK-Fn14 inh 53
O=C1CC(NNc2nc3ccccc3s2)C(=O)N1c1ccccc1 (centres undefined)	TROY NFkB inh 61.0
Cn1nccc1C(=O)Nc1ccc2c(c1)OCCO2	TROY NFkB inh 56, TWEAK-Fn14 inh 74
COc1ccc(OCC(=O)Nc2nonc2NC(=O)COc2ccc(OC)cc2)cc1	none
Cc1ccc[n+](CC(=O)Nc2cc(C(F)(F)F)ccc2Cl)c1	none
COc1ccc(-c2ccc(C(=O)C3CC3)cc2)cc1	none
COc1ccc(NC(=O)c2cc(C)nc3ccccc23)cc1S(=O)(=O)N1CCOCC1	none
Cc1nn(C)cc1/C=N/NC(=O)CSc1ccccn1	none
O=C(N[C@@H](Cc1ccccc1)C(=O)N[C@@H](Cc1ccccc1)C(=O)O)OCc1ccccc1	none
COc1ccc(OCC(=O)Nc2cccc(NC(=O)COc3ccc(OC)cc3)n2)cc1	KKLEB tox -63
CCOc1ccccc1NC(=O)CSc1nc2[nH]ncc2c(=O)[nH]1	none
COc1ccc(CNC(=O)c2sc(=O)n(Cc3ccc(-c4ccccc4)cc3)c2C)cc1OC	TWEAK-Fn14 inh 61
Cc1cccc(C(C(=O)NC2CCCC2)N(Cc2cccnc2)C(=O)c2csnn2)c1 (centres undefined)	none
COc1ccc(CC(N)c2csc(NC(=O)Nc3ccc(F)cc3)n2)cc1 (centres undefined)	Peg3 promoter 55
O=C(Nc1nc2ccc(F)cc2s1)C1=COCCO1	TWEAK-Fn14 inh 85
CCSc1nnc(NC(=O)NC2CCCCC2)s1	none
Cc1cc2oc(=O)cc(-c3ccccc3)c2c(C)c1-c1ccc(O)cc1	TROY NFkB inh 53
Cc1ccc(C(=O)Oc2coc(CSc3nnc(NC(=O)C4CC4)s3)cc2=O)cc1C	TROY NFkB inh 82
COc1ccc(CC(=O)N(CCC2=CCCCC2)c2c(N)n(Cc3ccccc3)c(=O)[nH]c2=O)cc1	none
CC[N+](C)(C)CC/C=C1/c2ccccc2Sc2ccc(Cl)cc21	none
Cc1ccccc1C(=O)N1CCC(C(=O)Nc2ccc(S(=O)(=O)N3C(C)CCCC3C)cc2)CC1 (centres undefined)	Peg3 promoter 78
COc1cc(NC(=O)CSc2ncnc3c2cnn3Cc2ccccc2)cc(OC)c1	TWEAK-Fn14 inh 62
CC(C)(C)c1ccc(/C=N/N2C(=O)CSC2=S)cc1	TWEAK-Fn14 inh 68, HIF-2a block 57
COc1ccc(C(=O)Nc2ccc3c(c2)OCCO3)cc1	TWEAK-Fn14 inh 50
CN(Cc1cn(C)nc1-c1ccc(Oc2ccccc2)cc1)Cc1cnc2ccccn12	TWEAK-Fn14 inh 77
O=C(NC12CC3CC(CC(C3)C1)C2)c1ccc(-c2ccc(Br)cc2)o1	none
CCc1ccccc1NC(=O)CCS(=O)(=O)c1ccc(Br)cc1	TWEAK-Fn14 inh 70

Screening data (PubChem BioAssay)
